From publication PMC7862700, “An all-to-all approach to the identification of sequence-specific readers for epigenetic DNA modifications on cytosine”

Columns and labels:
Assay in all cases: DAPPL (digital affinity profiling via proximity ligation, sequencing); 10 mM Tris-HCl pH 7.5, 50 mM NaCl, 1 mM DTT, 4% glycerol, room temperature, 30 min; GST-TFs on glutathione beads, 16-mer random dsDNA library, 0.1% formaldehyde crosslink after washing; high values mean tight binding
Conditions in all cases: protein: recombinant; tags: N-terminal GST; dsDNA, one strand shown
[1] = target: T1, FLI1 (Homo sapiens, UniProt Q01543 1-452)
T1 sequence: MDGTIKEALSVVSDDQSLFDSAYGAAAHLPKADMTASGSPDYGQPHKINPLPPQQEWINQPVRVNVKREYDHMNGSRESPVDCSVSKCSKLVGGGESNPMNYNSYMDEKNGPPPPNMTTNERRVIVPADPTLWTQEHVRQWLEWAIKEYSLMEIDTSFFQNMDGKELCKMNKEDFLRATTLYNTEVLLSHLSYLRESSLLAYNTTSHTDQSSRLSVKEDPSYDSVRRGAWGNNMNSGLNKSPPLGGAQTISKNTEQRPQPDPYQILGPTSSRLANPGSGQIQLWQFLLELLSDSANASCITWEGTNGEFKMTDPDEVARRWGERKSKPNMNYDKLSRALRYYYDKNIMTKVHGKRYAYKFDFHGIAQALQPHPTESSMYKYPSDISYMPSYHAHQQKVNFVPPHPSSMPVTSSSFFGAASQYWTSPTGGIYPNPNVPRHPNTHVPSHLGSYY
Procedure, shortened: (§1)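 After expression in yeast as GST fusions, human transcription factors were bound to glutathione beads, DNA-barcoded and mixed with a tag-only sample. The pools were incubated with 200 nmole of a 16-mer random double-stranded DNA library in Tris/NaCl/DTT/glycerol buffer (30 min, room temperature), washed and crosslinked with 0.1% formaldehyde. Proximity ligation with BsaI/T4 ligase ran for 1 h at 37 °C, before PCR amplification and sequencing on an Illumina NextSeq500. Binding signal is a hexamer's read frequency for a factor divided by its frequency for the tag-only sample.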

[2] = target: T2, ELK1 (Homo sapiens, UniProt P19419 1-428)
T2 sequence: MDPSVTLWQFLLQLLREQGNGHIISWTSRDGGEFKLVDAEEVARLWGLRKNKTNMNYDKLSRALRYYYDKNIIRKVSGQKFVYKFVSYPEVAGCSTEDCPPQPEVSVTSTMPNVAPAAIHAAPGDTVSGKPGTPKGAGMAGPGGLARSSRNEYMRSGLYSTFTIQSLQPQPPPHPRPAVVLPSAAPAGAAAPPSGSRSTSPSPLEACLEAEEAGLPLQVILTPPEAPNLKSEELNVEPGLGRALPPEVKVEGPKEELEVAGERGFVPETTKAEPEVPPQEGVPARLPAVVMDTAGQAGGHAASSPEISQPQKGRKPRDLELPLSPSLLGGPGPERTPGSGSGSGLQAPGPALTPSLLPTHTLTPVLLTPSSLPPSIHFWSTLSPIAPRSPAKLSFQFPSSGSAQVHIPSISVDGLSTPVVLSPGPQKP
Procedure, shortened: as §1

[3] = target: T3, GABPA (Homo sapiens, UniProt Q06546 1-454)
T3 sequence: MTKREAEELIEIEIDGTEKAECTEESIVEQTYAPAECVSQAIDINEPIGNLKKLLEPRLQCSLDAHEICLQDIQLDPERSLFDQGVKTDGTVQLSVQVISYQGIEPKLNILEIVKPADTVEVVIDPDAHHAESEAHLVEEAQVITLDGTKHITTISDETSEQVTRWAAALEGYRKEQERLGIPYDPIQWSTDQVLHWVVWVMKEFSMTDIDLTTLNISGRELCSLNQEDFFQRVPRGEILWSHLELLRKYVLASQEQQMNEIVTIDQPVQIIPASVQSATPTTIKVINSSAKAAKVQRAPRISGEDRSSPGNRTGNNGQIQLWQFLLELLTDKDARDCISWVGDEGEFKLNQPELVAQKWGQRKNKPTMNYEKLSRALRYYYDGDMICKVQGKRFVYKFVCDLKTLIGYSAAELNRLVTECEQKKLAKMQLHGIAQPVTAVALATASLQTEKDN
Procedure, shortened: as §1

[4] = target: T4, ERG (Homo sapiens, UniProt P11308 1-479)
T4 sequence: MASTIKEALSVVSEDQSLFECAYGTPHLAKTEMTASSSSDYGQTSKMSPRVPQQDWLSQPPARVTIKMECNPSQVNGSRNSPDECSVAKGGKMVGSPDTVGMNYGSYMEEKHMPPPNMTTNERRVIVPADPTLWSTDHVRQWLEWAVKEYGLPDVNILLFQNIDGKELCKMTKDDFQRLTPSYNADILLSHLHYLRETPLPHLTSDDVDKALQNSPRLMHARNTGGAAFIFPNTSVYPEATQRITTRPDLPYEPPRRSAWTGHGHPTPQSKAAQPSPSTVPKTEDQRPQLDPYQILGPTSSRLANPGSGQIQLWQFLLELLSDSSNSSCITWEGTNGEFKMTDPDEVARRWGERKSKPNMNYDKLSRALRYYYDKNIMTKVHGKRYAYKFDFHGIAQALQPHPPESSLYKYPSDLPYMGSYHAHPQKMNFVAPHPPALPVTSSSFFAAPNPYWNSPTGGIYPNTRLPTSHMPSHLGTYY
Procedure, shortened: as §1

[5] = target: ELF1 (Homo sapiens, UniProt P32519 1-619)
Procedure, shortened: as §1

[6] = target: T5, EHF (Homo sapiens, UniProt Q9NZC4 1-300)
T5 sequence: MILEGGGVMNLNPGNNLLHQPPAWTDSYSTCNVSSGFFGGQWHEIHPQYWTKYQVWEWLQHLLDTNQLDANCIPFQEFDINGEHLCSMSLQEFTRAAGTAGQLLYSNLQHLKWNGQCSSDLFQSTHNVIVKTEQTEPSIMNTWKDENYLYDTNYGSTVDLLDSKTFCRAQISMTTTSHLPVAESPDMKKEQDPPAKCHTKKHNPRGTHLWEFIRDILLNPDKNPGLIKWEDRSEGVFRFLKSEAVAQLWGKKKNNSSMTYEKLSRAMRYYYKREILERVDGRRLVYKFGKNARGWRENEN
Procedure, shortened: as §1

[7] = target: SPI1 (Homo sapiens, UniProt P17947 1-270)
Procedure, shortened: as §1

[8] = target: SPIB (Homo sapiens, UniProt Q01892 1-262)
Procedure, shortened: as §1

[9] = target: T6, ELK3 (Homo sapiens, UniProt P41970 1-407)
T6 sequence: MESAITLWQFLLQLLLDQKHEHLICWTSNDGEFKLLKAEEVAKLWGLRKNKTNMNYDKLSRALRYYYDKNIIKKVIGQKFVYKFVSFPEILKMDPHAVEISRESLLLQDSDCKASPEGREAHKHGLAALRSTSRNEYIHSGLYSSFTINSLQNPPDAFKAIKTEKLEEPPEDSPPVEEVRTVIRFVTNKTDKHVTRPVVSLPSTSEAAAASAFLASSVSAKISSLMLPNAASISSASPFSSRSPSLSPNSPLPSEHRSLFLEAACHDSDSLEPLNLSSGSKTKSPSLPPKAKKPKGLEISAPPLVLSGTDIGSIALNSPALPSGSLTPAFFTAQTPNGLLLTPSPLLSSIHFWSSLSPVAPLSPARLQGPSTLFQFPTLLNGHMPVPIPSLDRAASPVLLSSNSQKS
Procedure, shortened: as §1

ELF1, sequence (P32519 whole entry): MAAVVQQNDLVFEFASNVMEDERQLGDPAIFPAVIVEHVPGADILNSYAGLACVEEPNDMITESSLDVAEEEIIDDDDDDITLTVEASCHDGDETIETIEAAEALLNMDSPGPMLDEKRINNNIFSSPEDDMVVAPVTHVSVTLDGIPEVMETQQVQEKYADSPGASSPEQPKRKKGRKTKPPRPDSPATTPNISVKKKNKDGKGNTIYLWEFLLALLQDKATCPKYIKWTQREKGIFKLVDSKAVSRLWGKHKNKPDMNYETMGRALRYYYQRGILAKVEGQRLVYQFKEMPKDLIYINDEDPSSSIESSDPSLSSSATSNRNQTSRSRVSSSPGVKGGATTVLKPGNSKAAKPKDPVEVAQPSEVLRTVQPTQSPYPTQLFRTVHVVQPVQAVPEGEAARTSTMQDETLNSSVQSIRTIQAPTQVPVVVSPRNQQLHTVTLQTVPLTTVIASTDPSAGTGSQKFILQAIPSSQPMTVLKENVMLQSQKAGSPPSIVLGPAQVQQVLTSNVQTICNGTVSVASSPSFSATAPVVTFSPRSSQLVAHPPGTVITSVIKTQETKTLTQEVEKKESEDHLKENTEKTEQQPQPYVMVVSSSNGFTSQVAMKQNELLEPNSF
SPIB, sequence (Q01892 whole entry): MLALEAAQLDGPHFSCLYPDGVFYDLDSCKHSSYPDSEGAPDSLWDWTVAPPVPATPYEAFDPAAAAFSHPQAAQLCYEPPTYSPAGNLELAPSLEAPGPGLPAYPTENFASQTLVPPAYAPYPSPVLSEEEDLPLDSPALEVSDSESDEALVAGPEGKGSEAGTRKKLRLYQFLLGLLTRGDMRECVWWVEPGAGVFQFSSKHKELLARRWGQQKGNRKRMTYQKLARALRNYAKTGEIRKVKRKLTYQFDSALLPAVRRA

Sequence	binding signal [1]	binding signal [2]	binding signal [3]	binding signal [4]	binding signal [5]	binding signal [6]	binding signal [7]	binding signal [8]	binding signal [9]
GATGAT	1.34 fold enrichment (6-mer frequency, TF over GST control)	1.37 fold enrichment (6-mer frequency, TF over GST control)	1.35 fold enrichment (6-mer frequency, TF over GST control)	1.33 fold enrichment (6-mer frequency, TF over GST control)	1.32 fold enrichment (6-mer frequency, TF over GST control)	1.44 fold enrichment (6-mer frequency, TF over GST control)	1.28 fold enrichment (6-mer frequency, TF over GST control)	1.33 fold enrichment (6-mer frequency, TF over GST control)	1.34 fold enrichment (6-mer frequency, TF over GST control)
ATGATG	1.39 fold enrichment (6-mer frequency, TF over GST control)	1.35 fold enrichment (6-mer frequency, TF over GST control)	1.33 fold enrichment (6-mer frequency, TF over GST control)	1.18 fold enrichment (6-mer frequency, TF over GST control)	1.36 fold enrichment (6-mer frequency, TF over GST control)	1.4 fold enrichment (6-mer frequency, TF over GST control)	1.24 fold enrichment (6-mer frequency, TF over GST control)	1.35 fold enrichment (6-mer frequency, TF over GST control)	1.53 fold enrichment (6-mer frequency, TF over GST control)
CCCGTA	1.14 fold enrichment (6-mer frequency, TF over GST control)	1.11 fold enrichment (6-mer frequency, TF over GST control)	1.2 fold enrichment (6-mer frequency, TF over GST control)	1.2 fold enrichment (6-mer frequency, TF over GST control)	1.25 fold enrichment (6-mer frequency, TF over GST control)	1.24 fold enrichment (6-mer frequency, TF over GST control)	1.19 fold enrichment (6-mer frequency, TF over GST control)	1.14 fold enrichment (6-mer frequency, TF over GST control)	1.32 fold enrichment (6-mer frequency, TF over GST control)
GACTCT	1.3 fold enrichment (6-mer frequency, TF over GST control)	1.28 fold enrichment (6-mer frequency, TF over GST control)	1.37 fold enrichment (6-mer frequency, TF over GST control)	1.34 fold enrichment (6-mer frequency, TF over GST control)	1.37 fold enrichment (6-mer frequency, TF over GST control)	1.27 fold enrichment (6-mer frequency, TF over GST control)	1.2 fold enrichment (6-mer frequency, TF over GST control)	1.37 fold enrichment (6-mer frequency, TF over GST control)	1.2 fold enrichment (6-mer frequency, TF over GST control)
TAGTTC	1.47 fold enrichment (6-mer frequency, TF over GST control)	1.41 fold enrichment (6-mer frequency, TF over GST control)	1.28 fold enrichment (6-mer frequency, TF over GST control)	1.45 fold enrichment (6-mer frequency, TF over GST control)	1.37 fold enrichment (6-mer frequency, TF over GST control)	1.3 fold enrichment (6-mer frequency, TF over GST control)	1.43 fold enrichment (6-mer frequency, TF over GST control)	1.51 fold enrichment (6-mer frequency, TF over GST control)	1.15 fold enrichment (6-mer frequency, TF over GST control)
TATTTA	1.48 fold enrichment (6-mer frequency, TF over GST control)	1.5 fold enrichment (6-mer frequency, TF over GST control)	1.39 fold enrichment (6-mer frequency, TF over GST control)	1.38 fold enrichment (6-mer frequency, TF over GST control)	1.42 fold enrichment (6-mer frequency, TF over GST control)	1.43 fold enrichment (6-mer frequency, TF over GST control)	1.46 fold enrichment (6-mer frequency, TF over GST control)	1.39 fold enrichment (6-mer frequency, TF over GST control)	1.61 fold enrichment (6-mer frequency, TF over GST control)
TTGGTG	1.35 fold enrichment (6-mer frequency, TF over GST control)	1.21 fold enrichment (6-mer frequency, TF over GST control)	1.42 fold enrichment (6-mer frequency, TF over GST control)	1.23 fold enrichment (6-mer frequency, TF over GST control)	1.3 fold enrichment (6-mer frequency, TF over GST control)	1.43 fold enrichment (6-mer frequency, TF over GST control)	1.22 fold enrichment (6-mer frequency, TF over GST control)	1.22 fold enrichment (6-mer frequency, TF over GST control)	1.55 fold enrichment (6-mer frequency, TF over GST control)
CTTCAT	1.6 fold enrichment (6-mer frequency, TF over GST control)	1.45 fold enrichment (6-mer frequency, TF over GST control)	1.45 fold enrichment (6-mer frequency, TF over GST control)	1.4 fold enrichment (6-mer frequency, TF over GST control)	1.52 fold enrichment (6-mer frequency, TF over GST control)	1.31 fold enrichment (6-mer frequency, TF over GST control)	1.49 fold enrichment (6-mer frequency, TF over GST control)	1.48 fold enrichment (6-mer frequency, TF over GST control)	1.38 fold enrichment (6-mer frequency, TF over GST control)
